Assay outcomes from PubChem BioAssay.
This is a sample that favours compounds with a hit; in the whole collection about 2.2% have one here.
PHOSPHO1 block: PHOSPHO1 (human) inhibition; Q8TCT1; recombinant PHOSPHO1, absorbance phosphatase assay; inhibition, % at 13.3 µM; hit rate 1.1% among 290,000; in the data active = inhibition above about 60%
Target sequence (Q8TCT1 whole entry, looked up): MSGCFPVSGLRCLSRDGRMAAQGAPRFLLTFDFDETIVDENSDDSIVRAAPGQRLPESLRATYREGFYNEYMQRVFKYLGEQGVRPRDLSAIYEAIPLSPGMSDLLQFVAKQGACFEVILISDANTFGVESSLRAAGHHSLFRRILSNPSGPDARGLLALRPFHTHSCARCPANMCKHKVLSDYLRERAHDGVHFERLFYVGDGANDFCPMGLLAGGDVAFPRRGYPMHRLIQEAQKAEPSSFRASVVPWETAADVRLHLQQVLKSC
GASC-1 inh: blocks human GASC-1 demethylase activity; Q9H3R0; GST-JMJD2C(1-420) H3K9me3 demethylation, DELFIA europium; inhibition, % at 2.35 µM; hit rate 0.069% among 330,000; AID 2099;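 active = more than half of a compound's replicate wells show inhibition beyond 50%, single wells judged on their own value; inconclusive = some, but no more than half, of replicates pass 50% inhibition; inactive = no replicate passes 50% inhibition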;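 also: signal counts dimethyl H3K9 product captured on neutravidin plate; 0% = median of DMSO wells and 100% = 0.3 times that DMSO median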
Mot1-301 SUMO: blocks SUMOylation pathway, rescuing yeast Mot1-301 growth; growth rescue, % at 18.8 µM; hit rate 1% among 320,000; S. cerevisiae Mot1-301 growth rescue, ATP luminescence, 38.5C; percent above DMSO median, 100 means doubled;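 active = every valid replicate shows activation above 250% relative to neutral control wells; inactive = the rest, any valid replicate at or below 250%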;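 also: OY570 slx delta 5 strain wells were the positive control but not used for scaling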
pCIP destab: p/CIP protein destabilization | Q05BA5 | F442A p/CIP-EGFP cells, EGFP fluorescence, 16 h | decrease of EGFP signal, % at 10 µM | hit rate 0.01% among 290,000 | AID 1984;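 active = EGFP signal decrease of at least 30% at 10 µM or well 3 SD below plate mean, unless failing retest; inactive = the rest, including hits failing retest or dose response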
HDAC3 inh: inhibitors of human histone deacetylase 3; inhibition, % at 8.3 µM; hit rate 0.15% among 320,000; O15379; AID 2718; recombinant HDAC3, fluorogenic peptide/trypsin coupled, fluorescence; in the data active = inhibition above about 26%, passing the limit was not always enough; inconclusive = no clear call, values can overlap the other calls
PvdQ inh: P. aeruginosa PvdQ acylase inhibition | purified PvdQ acylase, fluorescence plate reader | inhibition, % at 10 µM | hit rate 0.063% among 340,000 | AID 488965; in the data active = inhibition above about 30%, passing the limit was not always enough; inconclusive = no clear call, values can overlap the other calls;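 also: 0% = vehicle neutral wells and 100% = reference inhibitor wells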
Yeast Mot1 SUMO: yeast SUMO pathway inhibition in dose response. shares compounds with Mot1-301 SUMO. S. cerevisiae Mot1-301 galactose growth, ATP luminescence, 24 h; -100 = growth of slx-deleted rescue strain. growth activity, percent, % at 42 µM. 2,300 tested, under 10 active;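 active = Signal drops as the depositor expects, and the fitted half-maximal dose is no more than ten times the top valid tested dose; inconclusive = Poor fit, or a flat curve whose signal drops by 30% to 70%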;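 also: more negative values mean stronger growth rescue toward the control strain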
An asterisk follows results filed as active; ? = inconclusive; . = not tested or not shown; + = active, no number.

SMILES	PHOSPHO1 block	GASC-1 inh	Mot1-301 SUMO	pCIP destab	HDAC3 inh	PvdQ inh	Yeast Mot1 SUMO
CCC(=O)N1CC(=O)Nc2ccc(F)cc2C1c1ccccc1 (stereo unspecified)	5	-7	122	-1	-3	-16	.
CN1C(=O)N(C)C(=O)C(CCc2ccncc2)(Cc2ccc3c(c2)OCO3)C1=O	0	-4	5	-15	5	-14	.
O=C(COc1ccc2ccccc2c1)N1CCN(CC2CC3C=CC2C3)CC1 (stereo unspecified)	32	-7	-15	-19	0	-14	.
CCOc1c(P(=S)(N(C)C)N(C)C)c(C)nn1-c1ccccc1	0	4	891*	7	-3	-17	0
CCC1C(c2ccccc2)NC(c2ccccc2)CC1(O)c1ccc(F)cc1 (stereo unspecified)	24	0	683*	-6	3	-12	0
CCN(CC)CCCOC(=O)C(OC(C)C)(c1ccccc1)c1ccccc1	1	?	19	0	-3	0	.
COC(=O)[C@@H]1[C@@H](C(=O)OC)C2(c3ccccc3-c3ccccc32)N(c2ccc(Cl)cc2)N1C#N	3	4	427*	-6	10	8	-1
CN(C)CCCNCC(=O)Nc1ccc(Cl)cc1C(=O)c1ccccc1	1	-3	5	-8	-5	2	.
C[N+](C)(C)CC(=O)Nc1ccc(Cl)cc1C(=O)c1ccccc1	2	4	415*	-7	-2	-1	0
CCOC(=O)C1(c2ccccc2)CCN(CCC(=O)Nc2ccc(F)cc2)CC1	.	0	10	.	3	-14	.
CN(C)C1(c2nnnn2-c2ccc(Cl)cc2)CCCCC1	-2	5	737*	-7	-4	-1	0
CC1C(c2cccs2)=[N+]([O-])C(C)(C(=O)c2ccc(F)cc2)N1O (stereo unspecified)	.	-2	-17	.	-3	-5	.
COC(=O)C1=C(c2cccc(OCc3ccccc3)c2)C[C@@H]2CC[C@H]1N2C(=O)NCc1ccc(C(F)(F)F)cc1	.	-2	38	.	?	-15	.
COc1ccc(Oc2c(C)oc3cc(OC(=O)N(C)C)ccc3c2=O)cc1	11	-26	524*	-11	-6	-6	-1
Cc1ccc(C2SCC(=O)Nc3c2c(=O)[nH]n3C2CCOC(C)(C)C2)cc1 (stereo unspecified)	6	1	3	-5	-1	-4	.
Cn1c(O)c(/C=N/N2CCOCC2)c(=O)[nH]c1=S	-44	-6	357	-7	-1	.	.
Cc1cc(/C=C2\C(=O)NC(=O)N(c3ccccc3F)C2=O)c(C)n1-c1cc(C(=O)O)cc(C(=O)O)c1	24	21	737*	1	5	-6	0
CCOC(=O)C1(c2ccccc2)CCN(CCC(=O)Nc2ccccc2OC)CC1	-17	-6	378*	-14	0	-15	1
CCN(CC)P(=S)(c1c(C)nc2ccccn12)c1c(C)nc2ccccn12	-14	10	-21	-6	8	14	.
CCOC(=O)c1c(C)n(Cc2ccc3c(c2)OCO3)c2ccc(O)cc12	6	1	5	-9	10	9	.
CCC1(OC(=O)c2ccccc2)CC(C)N(C)CC1C (stereo unspecified)	.	-8	-8	-7	-1	7	.
COc1ccc(C2SCC(=O)Nc3c2c(=O)[nH]n3C2CCCCC2)cc1 (stereo unspecified)	5	-4	824*	5	-5	0	0
O=C(NC1CN2CCC1CC2)c1ccc(-c2ccc([N+](=O)[O-])cc2)o1 (stereo unspecified)	3	5	11	-14	1	11	.
CC(C)C/C(=N/O)c1c[nH]c2ccccc12	1	-2	572*	8	13	-7	1
CCOC(C(=O)OCCCN(CC)CC)(c1ccccc1)c1ccccc1	15	4	510*	-1	-4	10	-1
SMILES	PHOSPHO1 block	GASC-1 inh	Mot1-301 SUMO	pCIP destab	HDAC3 inh	PvdQ inh	Yeast Mot1 SUMO
C=C1C(O)[C@@H]2O[C@]3(CC[C@H](/C=C/C(C)[C@@H]4CC(C)=CC5(O[C@H](C[C@@](C)(O)C(=O)O)CCC5O)O4)O3)CC[C@H]2O[C@@H]1C(O)CC(C)[C@H]1OC2(CCCCO2)CCC1C (stereo partly specified)	.	.	888*	.	0	.	-2
COC(=O)c1c(C)n(Cc2ccc3c(c2)OCO3)c2ccc(O)cc12	-3	-4	696*	-10	8	-8	0
COC(=O)C1=C(c2ccc(OC(F)(F)F)cc2)C[C@@H]2CC[C@H]1N2C(=O)N1CCCC1	.	-11	-18	.	8	4	.
OC1(c2ccc(F)cc2)CC2CCC(C1)N2Cc1nnnn1C1CCCCC1 (stereo unspecified)	-12	1	674*	-2	4	8	1
COc1ccc2c(c1)[C@@]13CCC=C[C@H]1[C@@H](C2)NCC3	.	.	455*	.	-10	-5	0
CCOP(=O)(OCC)c1cc(CC)ccc1O	3	-11	+	-11	-10	-9	0
OCCN1C2CCC1CC(O)(c1ccc(F)cc1)C2 (stereo unspecified)	18	-1	-11	-14	-1	6	.
